Results published in PubChem BioAssay (Tox21).
Results filed as inconclusive are left out. Active and inactive are the calls of the source. Unless noted, calls follow the shape of the dose curve; as a rule, active = well fitted curve in the direction sought with a large enough effect in the repeat runs; inconclusive = weak or mixed curves; inactive = no such curve, though single readings can be large; an effect the other way counts as inactive or inconclusive.

How the values were obtained:
[1] = qHTS assay to identify small molecule agonists of the vitamin D receptor (VDR) signaling pathway - cell viability counter screen (AID 743224); also: series mostly up to about 63 µM; % is scaled to controls: 0 for no effect and ±100 for the full control effect; nearly all actives have a fitted effect of over 50% in size
Outline: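 VDR-bla cell line, quantitative HTS format; 16 h compound incubation (37C, 5% CO2); ATP-based CellTiter-Glo luminescence measured in the reporter assay wells.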

[2] = qHTS assay to identify small molecule antagonists of the vitamin D receptor (VDR) signaling pathway - cell viability counter screen (AID 743225); also: % is scaled to controls: 0 for no effect and ±100 for the full control effect; nearly all actives have a fitted effect of over 50% in size
Outline: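 VDR-UAS-bla HEK 293T cells were plated and incubated 4 h at 37C, then dosed with compound plus 3 nM (final) 1-alpha,25-dihydroxyvitamin D3 for 16 h. After the 2 h beta-lactamase read, viability in the same wells was read as CellTiter-Glo luminescence after 30 min at room temperature.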

[3] = qHTS assay to identify small molecule agonists of the NFkB signaling pathway (AID 1159509; active = well fitted curve in the direction sought with a large enough effect in the signal ratio in the repeat runs, not every such curve was filed as active; the % refers to the signal ratio; also: series mostly up to about 61 µM; % is scaled to controls: 0 for no effect and ±100 for the full control effect)
Outline: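 ME-180 NFkB-bla, 2,000 cells/well, overnight plating; cpd pinned in DMSO, 5 h 37 C; B/G FRET substrate 1.5 h RT; ex 405, em 460/530 nm.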

[4] = qHTS assay to identify small molecule agonists of the NFkB signaling pathway - cell viability counter screen (AID 1159515; calls by dose curve; also: series mostly up to about 61 µM; % is scaled to controls: 0 for no effect and ±100 for the full control effect; nearly all actives have a fitted effect of over 55% in size)
Outline: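 Viability in NFkB-bla ME-180 cells was measured by CellTiter-Glo luminescence, 30 min room temperature, in wells already treated 5 hr with compounds and read for reporter FRET.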

[5] = qHTS assay to identify small molecule agonists of the endoplasmic reticulum stress response signaling pathway (AID 1159516; active = well fitted activation curve with a large enough effect in the signal ratio in the repeat runs, not every such curve was filed as active; the % refers to the signal ratio; also: % is scaled to controls: 0 for no effect and ±100 for the full control effect)
Outline: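 ER stress element reporter (bla) in HeLa. 1,500 cells/well, overnight attachment; 5 hr compound; 2 hr RT substrate; dual-emission fluorescence.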

[6] = qHTS assay to identify small molecule agonists of the endoplasmic reticulum stress response signaling pathway - cell viability counter screen (AID 1159517; calls by dose curve;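 also: HeLa cells carrying an ER stress response element beta-lactamase reporter; series mostly up to about 61 µM; % is scaled to controls: 0 for no effect and ±100 for the full control effect; nearly all actives have a fitted effect of over 50% in size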)
Outline: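 CellTiter-Glo was added to wells already read for beta-lactamase FRET, and luminescence was recorded 30 min later. Cells: ESRE-bla HeLa, 1,500 per well, compound exposure 5 hr at 37 C.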

[7] = qHTS assay to identify small molecule antagonists of the retinoid-related orphan receptor gamma (ROR-gamma) signaling pathway - cell viability counter screen (AID 1159520); also: % is scaled to controls: 0 for no effect and ±100 for the full control effect; nearly all actives have a fitted effect of over 50% in size
Outline: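 Tet-on ROR gamma CHO cells (1,000/well) were plated 4 hr, given compounds in DMSO for 2 hr at 37 C, then induced with 1 uM final doxycycline for 16 hr. Viability was read as ATP by CellTiter-Glo luminescence after 30 min.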

[8] = biological target: Nuclear receptor ROR-gamma (Homo sapiens) (UniProt P51449); assay: qHTS assay to identify small molecule antagonists of the retinoid-related orphan receptor gamma (ROR-gamma) signaling pathway (AID 1159521)
Outline: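 Tet-on ROR-gamma CHO cells with ROR response element-luciferase reporter; compounds added 2 hr before 1 uM doxycycline induction, then 16 hr at 37 C. Antagonism scored as decreased ONE-Glo luminescence.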

[9] = qHTS assay to identify small molecule agonists of the AP-1 signaling pathway - cell viability counter screen (AID 1159525; calls by dose curve; also: nearly all actives have a fitted effect of over 55% in size)
Outline: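 ME-180 AP-1-bla, 2500 cells/well, Opti-MEM + 0.5% dialyzed FBS; overnight 37 °C; cpd 15-pt titration, 5 h 37 °C; CellTiter-Glo 30 min RT; luminescence read; normalised to TOAB and DMSO controls.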

[10] = qHTS assay to identify small molecule agonists of the AP-1 signaling pathway (AID 1159526; calls by dose curve; also: % is scaled to controls: 0 for no effect and ±100 for the full control effect)
[11] = biological target: Retinoic acid receptor RXR-alpha (Homo sapiens) (UniProt P19793); assay: qHTS assay to identify small molecule agonists of the RXR signaling pathway (AID 1159527; calls by dose curve; also: % is scaled to controls: 0 for no effect and ±100 for the full control effect; nearly all actives have a fitted effect of over 35% in size)
Outline: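 GeneBLAzer RXR-alpha-UAS-bla HEK 293T cells in 2% charcoal-stripped FBS medium were exposed to compounds for 16 hr at 37 C in agonist mode. Beta-lactamase reporter read as 460/530 nm FRET ratio after 2 hr substrate loading.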

[12] = qHTS assay to identify small molecule agonists of the RXR signaling pathway - cell viability counter screen (AID 1159529)
Outline: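 RXR-alpha-UAS-bla HEK 293T cells in medium with 2% charcoal-stripped FBS were pre-incubated 5 hr, then compound-treated 16 hr at 37 C. Viability was read by CellTiter-Glo luminescence in the same wells as the beta-lactamase assay, with tetraoctyl ammonium bromide as positive control.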

[13] = qHTS assay to identify small molecule antagonists of the retinoid acid receptor (RAR) signaling pathway - cell viability counter screen (AID 1159551); also: % is scaled to controls: 0 for no effect and ±100 for the full control effect; nearly all actives have a fitted effect of over 35% in size
Outline: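 Following overnight attachment, C3RL4 reporter cells received DMSO-dissolved compounds and then retinol (1 uM final). Six hours later at 37 C, ATP content was measured by CellTiter-Glo luminescence.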

[14] = qHTS assay to identify small molecule antagonists of the retinoic acid receptor (RAR) signaling pathway (AID 1159552)
Outline: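 Retinol signaling pathway inhibitors screened in C3RL4 RARE-luciferase reporter cells seeded overnight at 37 C, then compounds added with 1 uM (final) retinol as pathway substrate. After 6 hr at 37 C, luciferase luminescence read after 30 min at room temperature.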

[15] = qHTS assay to identify small molecule agonists of the retinoic acid receptor (RAR) signaling pathway (AID 1159553); also: % is scaled to controls: 0 for no effect and ±100 for the full control effect
Outline: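 Cell line C3RL4, RARE luciferase reporter. Treatment: compounds in DMSO, 6 hr, 37 C, 5% CO2, after overnight plating. Detection: luminescence, 30 min RT after reagent.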

[16] = qHTS assay to identify small molecule antagonists of the estrogen related receptor (ERR) signaling pathway - cell viability counter screen (AID 1224818)
Outline: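 Here, ERR cells are plated at 2,000 cells per well, allowed 6 h to attach, and treated with compounds in DMSO for 17.5 h at 37 C. CellTiter-Fluor is then added and fluorescence read after 30 min.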

[17] = qHTS assay to identify small molecule antagonists of the estrogen related receptor signaling pathway with the pleiotropic PPARgamma coactivator (PGC) cell viability counter screen (AID 1224822)
Outline: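 qHTS format, DMSO compound stocks pin-transferred onto PGC/ERR cells 6 h after plating; 17.5 h exposure at 37 C, then CellTiter-Fluor fluorescence.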

[18] = qHTS assay to identify small molecule antagonists of the estrogen related receptor (ERR) signaling pathway (AID 1224819)
Outline: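 LOPAC library screened for antagonism as reduced One-Glo luminescence in ERR reporter cells (2,000/well). Compounds were added after 6 h pre-incubation and left 18 h at 37C; reading followed a 30 min room-temperature reagent step.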

[19] = qHTS assay to identify small molecule agonists of the estrogen related receptor (ERR) signaling pathway (AID 1224820); also: % is scaled to controls: 0 for no effect and ±100 for the full control effect
Outline: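 Cells: ERR line from NTP, 2,000/well. Pre-incubation 6 h, 37 C/5% CO2. Compound (DMSO) pin transfer, 18 h 37 C. One-Glo, 30 min RT, luminescence.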

[20] = system: estrogen-related receptor alpha (ERRalpha) with PGC-1alpha coactivator, human; assay: qHTS assay to identify small molecule antagonists of the estrogen related receptor signaling pathway with the pleiotropic PPARgamma coactivator (PGC) (AID 1224821; calls by dose curve)
Outline: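 Luminescent read-out (One-Glo, 30 min at room temperature) following 18 h treatment of PGC/ERR cells at 37 C with compounds delivered in DMSO. Cells had settled 6 h at 37 C/5% CO2 before dosing.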

Retinoic acid receptor RXR-alpha (Homo sapiens), sequence (P19793 whole entry, looked up): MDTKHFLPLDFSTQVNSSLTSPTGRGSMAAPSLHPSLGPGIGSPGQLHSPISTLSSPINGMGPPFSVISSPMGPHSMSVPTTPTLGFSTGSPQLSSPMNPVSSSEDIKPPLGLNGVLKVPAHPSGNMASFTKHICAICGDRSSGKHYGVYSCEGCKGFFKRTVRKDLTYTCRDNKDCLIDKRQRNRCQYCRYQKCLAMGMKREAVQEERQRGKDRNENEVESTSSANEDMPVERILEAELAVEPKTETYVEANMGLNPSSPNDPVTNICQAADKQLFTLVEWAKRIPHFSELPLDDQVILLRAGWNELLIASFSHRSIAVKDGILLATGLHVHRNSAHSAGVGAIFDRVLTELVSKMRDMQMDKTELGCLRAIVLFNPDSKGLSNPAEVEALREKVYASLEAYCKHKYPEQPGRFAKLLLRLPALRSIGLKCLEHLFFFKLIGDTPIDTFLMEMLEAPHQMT

NC(=O)c1cn(Cc2c(F)cccc2F)nn1
inactive: Potency [1] | Potency [2] | outcome [3] | outcome [4] | outcome [5] | outcome [6] | outcome [7] | Potency [8] | Potency [9] | outcome [10] | Potency [11] | Potency [12] | outcome [13] | Potency [14] | Potency [15] | outcome [16] | outcome [17]

Brc1c(NC2=NCCN2)ccc2nccnc12
inactive: Potency [1] | outcome [3] | outcome [4] | outcome [5] | outcome [6] | outcome [7] | Potency [8] | Potency [9] | outcome [10] | Potency [11] | Potency [12] | outcome [13] | Potency [14] | Potency [15] | outcome [16] | outcome [18] | outcome [19] | outcome [20] | outcome [17]

COC(C)(C)CCCC(C)CC=O (stereo not given)
inactive: Potency [1] | outcome [3] | outcome [4] | outcome [5] | outcome [6] | outcome [7] | Potency [8] | Potency [9] | outcome [10] | Potency [11] | Potency [12] | outcome [13] | Potency [14] | Potency [15]

CCCC(=O)O[C@]1(C(=O)CO)CC[C@H]2[C@@H]3CCC4=CC(=O)CC[C@]4(C)[C@H]3[C@@H](O)C[C@@]21C
inactive: Potency [1] | outcome [3] | outcome [4] | outcome [5] | outcome [6] | outcome [7] | Potency [8] | Potency [9] | outcome [10] | Potency [11] | Potency [12] | outcome [13] | Potency [14] | Potency [15]

Nc1nc2c(ncn2COC(CO)CO)c(=O)[nH]1
inactive: Potency [1] | Potency [2] | outcome [3] | outcome [4] | outcome [5] | outcome [6] | outcome [7] | Potency [8] | Potency [9] | outcome [10] | Potency [11] | Potency [12] | outcome [13] | Potency [14] | Potency [15] | outcome [16] | outcome [17]

COc1nc(N)nc2c1ncn2[C@@H]1O[C@H](CO)[C@@H](O)[C@@H]1O
inactive: Potency [1] | outcome [3] | outcome [4] | outcome [5] | outcome [6] | outcome [7] | Potency [8] | Potency [9] | outcome [10] | Potency [11] | Potency [12] | outcome [13] | Potency [14] | Potency [15]

Cc1cccn2c(=O)c(-c3nnn[nH]3)cnc12
inactive: Potency [1] | outcome [3] | outcome [4] | outcome [5] | outcome [6] | activity, negative = cytotoxicity [7] 0.0857% [at 19 µM] | Potency [8] | viability change, negative = cytotoxic [9] -0.287% [at 15.8 µM] | outcome [10] | Potency [11] | Potency [12] | activity change, negative = cytotoxicity [13] 2.52% [at 19 µM] | activity, negative = inhibition [14] 1.95% [at 19 µM] | Potency [15]

CN(C)CCCNCCCN(C)C
inactive: Potency [1] | outcome [3] | outcome [4] | outcome [5] | outcome [6] | outcome [7] | Potency [8] | Potency [9] | outcome [10] | Potency [11] | Potency [12] | outcome [13] | Potency [14] | Potency [15]

CCOc1ccc(C(=O)OCCN(CC)CC)cc1
inactive: Potency [1] | outcome [3] | outcome [4] | outcome [5] | outcome [6] | outcome [7] | Potency [8] | Potency [9] | outcome [10] | Potency [11] | Potency [12] | outcome [13] | Potency [14] | Potency [15]

CCOC(=O)Nc1ccc(NCc2ccc(F)cc2)nc1N
inactive: Potency [1] | Potency [2] | outcome [3] | outcome [4] | outcome [5] | outcome [6] | outcome [7] | Potency [8] | Potency [9] | outcome [10] | Potency [11] | Potency [12] | outcome [13] | Potency [14] | Potency [15] | outcome [16] | outcome [19] | outcome [20] | outcome [17]

CN(C(=O)c1c(O)c2ccccc2n(C)c1=O)c1ccccc1
inactive: Potency [1] | outcome [3] | outcome [4] | outcome [5] | outcome [6] | outcome [7] | Potency [8] | Potency [9] | outcome [10] | Potency [11] | Potency [12] | outcome [13] | Potency [14] | Potency [15]

Cc1ccc(=O)n(-c2ccccc2)c1
inactive: Potency [1] | Potency [2] | outcome [3] | outcome [4] | outcome [5] | outcome [6] | outcome [7] | Potency [8] | Potency [9] | outcome [10] | Potency [11] | Potency [12] | outcome [13] | Potency [14] | Potency [15] | outcome [16] | outcome [18] | outcome [19] | outcome [20] | outcome [17]

CC(C)c1cc2c(cc1S(=O)(=O)O)[C@@]1(C)CCC[C@@](C)(C(=O)O)[C@@H]1CC2
inactive: Potency [1] | outcome [3] | outcome [4] | outcome [5] | outcome [6] | outcome [7] | Potency [8] | Potency [9] | outcome [10] | Potency [11] | Potency [12] | outcome [13] | Potency [14] | Potency [15]

O=C(c1ccccc1)C1CCCCC1
inactive: outcome [3] | outcome [4] | outcome [5] | outcome [6] | outcome [7] | Potency [8] | Potency [9] | outcome [10] | Potency [11] | Potency [12] | outcome [13] | Potency [14] | Potency [15]

Cc1cc(O)cc2c1O[C@](C)(CCC[C@H](C)CCC[C@H](C)CCCC(C)C)CC2
inactive: Potency [1] | outcome [3] | outcome [4] | outcome [5] | outcome [6] | outcome [7] | Potency [8] | Potency [9] | outcome [10] | Potency [11] | Potency [12] | outcome [13] | Potency [14] | Potency [15]

CN1N=C(C(N)=O)CCC1=O
inactive: Potency [1] | outcome [3] | outcome [4] | outcome [5] | outcome [6] | outcome [7] | Potency [8] | Potency [9] | outcome [10] | Potency [11] | Potency [12] | outcome [13] | Potency [14] | Potency [15]
